LYPLA2 inh = counter-screen for PME1 inhibitors: inhibitors of human LYPLA2. AID 2177. 0.38% of 320,000 active. recombinant LYPLA2, FP-Rh probe fluorescence polarization. inhibition, % at 5.9 µM;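 active = inhibition above the screen-wide mean plus 3 SD, limit set per campaign, cut at about 26% in these data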;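 also: 0% = LYPLA2 with DMSO and 100% = wells lacking LYPLA2 enzyme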
Target sequence (O95372 whole entry, looked up): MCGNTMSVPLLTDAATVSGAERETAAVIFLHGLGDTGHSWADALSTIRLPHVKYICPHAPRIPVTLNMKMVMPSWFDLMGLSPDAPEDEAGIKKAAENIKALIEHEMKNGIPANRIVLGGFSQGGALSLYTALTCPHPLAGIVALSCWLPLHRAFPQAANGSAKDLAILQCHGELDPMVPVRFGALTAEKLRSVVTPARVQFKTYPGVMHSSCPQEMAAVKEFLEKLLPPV
PME-1 inh = PME-1 (human) inhibition. inhibition, % at 5.9 µM. AID 2130. Q9Y570. 0.53% of 320,000 active. recombinant PME-1, FP-Rh probe fluorescence polarization;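 active = inhibition above the campaign mean of all compounds plus 3 SD, cut at about 26% in these data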;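 also: competitive labeling of PME-1 active site by serine hydrolase directed probe; 0% = PME-1 with DMSO and 100% = wells lacking PME-1 enzyme; inhibitors block probe labeling so polarization falls and inhibition rises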
Target sequence (Q9Y570 whole entry, looked up): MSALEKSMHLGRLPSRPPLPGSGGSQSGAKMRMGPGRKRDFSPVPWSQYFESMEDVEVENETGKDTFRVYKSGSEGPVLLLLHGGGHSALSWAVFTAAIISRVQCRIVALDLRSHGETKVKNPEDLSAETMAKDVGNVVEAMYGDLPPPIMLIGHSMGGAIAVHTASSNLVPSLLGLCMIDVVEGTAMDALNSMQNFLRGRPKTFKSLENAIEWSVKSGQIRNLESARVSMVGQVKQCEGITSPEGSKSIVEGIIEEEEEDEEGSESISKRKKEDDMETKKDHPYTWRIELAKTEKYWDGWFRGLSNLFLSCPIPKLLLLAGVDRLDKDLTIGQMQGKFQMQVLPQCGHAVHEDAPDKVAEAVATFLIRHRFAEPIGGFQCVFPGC
Fam108B counter = blocks mouse Fam108B hydrolase in RBBP9 counter-screen; recombinant Fam108B, FP-Rh probe fluorescence polarization; inhibition, % at 9.51 µM; 0.33% of 300,000 active; AID 1947;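 active = inhibition above the screen mean inhibition plus 3 SD, computed separately per campaign, cut at about 18% in these data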;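 also: inhibitors lower polarization as less probe binds the enzyme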
PP5 inh = inhibitors of human protein phosphatase 5 (PP5) | P53041 | purified PP5c, OMFP substrate fluorescence | inhibition, % at 6.7 µM | 0.18% of 320,000 active | AID 1987;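 active = inhibition above the campaign's mean inhibition across all tested compounds plus 3 SD, cut at about 9.5% in these data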;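 also: 0% = DMSO only and 100% = 100 µM cantharidin control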
LYPLA1 inh = blocks human lysophospholipase 1, a PME1 counter-screen. O75608. recombinant LYPLA1, FP-Rh probe fluorescence polarization. inhibition, % at 5.9 µM. 0.16% of 320,000 active. AID 2174;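 active = inhibition above the mean of all tested compounds plus 3 SD, set per campaign, cut at about 14% in these data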;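 also: inhibitors block serine hydrolase probe labeling of LYPLA1 so polarization falls; 0% = enzyme with DMSO and 100% = wells lacking LYPLA1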
PP1 counter = blocks human PP1-alpha phosphatase, a PP5 counter-screen; inhibition, % at 6.7 µM; 0.9% of 320,000 active; AID 2235; P62136; purified PP1alpha, OMFP fluorescence;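 active = inhibition above the mean inhibition of all tested compounds plus 3 SD, computed separately for each screening campaign, cut at about 15% in these data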
Active calls of the source: *; · = no result given. In the library only some 1.8% were active in any assay of this set; here they are far more common.

SMILES | LYPLA2 inh | PME-1 inh | Fam108B counter | PP5 inh | LYPLA1 inh | PP1 counter
O=C(COC(=O)CCN=C1NS(=O)(=O)c2ccccc21)NNC(=O)c1ccc(Cl)cc1 | 8.9 | -7.7 | · | 1.4 | -0.8 | -1.1
CCc1noc(C)c1C(=O)N1CCCC(N2CCN(c3cccc(Cl)c3)CC2)C1 (stereo unspecified) | 17.3 | -4.1 | -4.2 | 1.7 | 3.9 | -4.6
Cc1c(C(=O)O)cccc1-c1ccc(/C=N/Nc2ccc(Br)cc2)o1 | 13.7 | 28.6* | 7.0 | 0.4 | 7.4 | 4.5
CCCCN1C(=O)NC(c2cccc([N+](=O)[O-])c2)C(C(=O)OCC)=C1C (stereo unspecified) | 0.4 | 6.8 | 4.9 | 2.0 | 0.8 | -3.5
CCOC(=O)Cn1nc(C)c(NC(=O)COc2ccc(C)c(C)c2)c1C | 1.7 | -1.1 | -1.4 | 1.7 | 1.5 | 0.2
CC(=O)Nc1ccc(S(=O)(=O)N(C)c2ccc(OCC(=O)OCC(=O)NCc3ccco3)cc2)cc1 | 0.6 | 4.9 | -0.7 | -3.4 | -1.4 | -3.4
O=C(COC(=O)C1CCC1)Nc1ncc(Cl)cc1Cl | 0.3 | 4.8 | 3.4 | -0.1 | 0.7 | 1.1
CSc1nc(=S)n(-c2ccc([N+](=O)[O-])cc2)c(C)c1C(C)=O | -3.7 | -5.7 | 4.2 | 0.6 | -4.2 | 1.2
COc1ccc2c(c1)O[C@@H](c1cccc(C(F)(F)F)c1)[C@H](O)C2=O | 18.0 | -2.1 | 3.1 | 2.5 | 2.7 | 1.5
COC(=O)c1cccc(C23CC4(C2)[C@H](CN(Cc2cccnc2)[C@@H]4c2ccccc2)C3c2ccccc2)c1 (stereo partly specified) | 3.6 | -1.2 | -0.8 | 2.6 | -2.9 | 16.5*
O=C(c1ccc(-c2cc3ccccc3oc2=O)cc1)N1CCN(c2ccc(Cl)cc2[N+](=O)[O-])CC1 | 15.7 | -6.4 | -3.5 | 3.6 | -2.9 | 16.3*
Cc1noc(/C=C/c2ccco2)c1S(=O)(=O)N1CCC(C(=O)NC(C)c2ccccc2)CC1 (stereo unspecified) | 5.3 | -4.6 | -5.7 | 3.8 | -3.5 | 4.9
COCCN=c1scc(-c2cc(OC)c(OC)c(OC)c2)n1/N=C/c1c(C)[nH]c2ccccc12 | -0.9 | 26.9* | 3.6 | 1.2 | -8.5 | -4.5
O=C(Nc1ccccc1)Nc1nc(-c2ccc(Cl)cc2)cs1 | -8.4 | 16.8 | 1.4 | -0.2 | 2.0 | -2.4
Cc1ccc(NC(=S)NC(=O)c2ccc(-c3ccc(Cl)cc3)o2)c(O)c1 | -18.1 | 29.8* | -7.0 | -2.5 | -14.3 | -0.1
O=C(/C=C1\NC2(CCCC2)Cc2ccccc21)C(=O)N/N=C/c1ccc(O)c(O)c1 | -7.0 | 32.0* | 10.8 | 4.6 | -13.0 | 1.7
Fc1cccc(Cl)c1CNc1ccc(N2CCCC2)cc1 | 2.7 | 13.0 | 9.4 | 2.9 | -0.7 | 16.9*
CCOC(=O)N1CCN(S(=O)(=O)c2ccc(C(=O)NNc3nc4ccc(Cl)cc4s3)cc2)CC1 | -10.2 | -2.7 | -1.4 | -0.1 | -5.2 | 16.0*
Nc1ccccc1-c1nc2ccccc2c(=O)o1 | -3.0 | -2.1 | 3.5 | -2.7 | -3.0 | 5.6
CN(C(=O)CSc1n[nH]c(-c2cccs2)n1)C1CCS(=O)(=O)C1 (stereo unspecified) | 5.0 | 2.5 | -1.2 | -2.8 | 3.8 | -3.5
CC(=O)NC(c1cc(Cl)c2cccnc2c1O)C(C)C (stereo unspecified) | 8.0 | 6.3 | · | 2.5 | 2.4 | 1.2
Cc1cc(O)c(NC(=S)NC(=O)c2ccc(-c3ccc(Cl)cc3)o2)cc1C | -11.0 | 38.6* | 1.3 | 1.5 | -7.8 | 4.4
COC(=O)C1=C(C)N(Cc2ccccc2)C(=NCCCCO)N[C@H]1c1ccccc1 | 3.1 | 4.0 | -0.5 | 2.7 | -2.5 | 15.5*
O=C(O)c1[nH]c2ccccc2c1C(c1cc(Cl)cc([N+](=O)[O-])c1O)c1c(C(=O)O)[nH]c2ccccc12 | -2.1 | 0.2 | 13.3 | 1.3 | -3.7 | 15.4*
Cc1ccc(S(=O)(=O)N(CC(=O)NCC2CCCO2)Cc2ccc(F)cc2)cc1 (stereo unspecified) | -0.6 | 2.0 | -1.2 | 3.2 | -2.6 | 15.3*
SMILES | LYPLA2 inh | PME-1 inh | Fam108B counter | PP5 inh | LYPLA1 inh | PP1 counter
Cc1c(NC(=O)C(C)OC(=O)c2cccnc2Cl)c(=O)n(-c2ccccc2)n1C (stereo unspecified) | 2.2 | 4.4 | · | -0.4 | 1.0 | -4.1
COc1ccc(C(C[N+](=O)[O-])c2c(C)cc3ccccn23)cc1 (stereo unspecified) | 5.7 | 0.4 | 9.2 | 3.3 | 0.1 | 13.6
COc1ccc(N2CCN(CC(O)COc3ccccc3[N+](=O)[O-])CC2)cc1 (stereo unspecified) | 7.0 | 1.7 | 4.2 | 3.9 | -1.0 | -3.4
COCCN1C(=O)C(O)=C(C(=O)c2ccco2)C1c1cccc(Oc2ccccc2)c1 (stereo unspecified) | 4.8 | -1.2 | 1.4 | 1.5 | 0.8 | 25.3*
Cc1ccc(NCC(O)C(O)C(O)CO)c(N=Nc2ccccc2)c1C (stereo unspecified) | 12.2 | 52.4* | 1.1 | 5.7 | 2.6 | -2.0
O=C(CCCc1c[nH]c2ccccc12)NCc1ccccc1C(F)(F)F | 1.7 | 1.2 | 0.3 | 1.5 | 1.0 | 0.1
Cc1nn(Cc2ccc(Cl)cc2Cl)c(C)c1NC(=O)CCl | -1.1 | 1.7 | -3.4 | -1.4 | 2.7 | 0.8
COc1cc(C2C(C(=O)c3ccco3)=C(O)C(=O)N2CCc2ccccc2)ccc1O (stereo unspecified) | -3.2 | 0.5 | 0.6 | 1.5 | 1.8 | 15.3*
Cc1cccc(Cc2cnc(N3C(=N)SC(c4ccccc4)C3=O)s2)c1 (stereo unspecified) | -6.3 | -5.3 | 3.7 | 2.8 | -5.1 | 15.2*
CN(C)C(=O)c1cc(C(=O)c2ccc(C(F)(F)F)cc2F)c[nH]1 | -4.1 | -3.1 | 0.4 | 1.4 | -1.4 | -1.9
CC(C)CC1Nc2ncnc(N3CCN(c4ccccn4)CC3)c2N(Cc2ccc(Br)cc2)C1=O (stereo unspecified) | -7.0 | 9.7 | 0.1 | 2.2 | -5.2 | 16.6*
Cc1ccc(S(=O)(=O)N2CCCCC2)cc1C(=O)NCCN1CCOCC1 | 3.3 | 1.4 | · | 3.1 | 0.8 | 2.2
O=[N+]([O-])c1ccccc1NC(=S)N/N=C/c1ccc(O)c(O)c1 | -9.8 | 27.5* | 12.4 | 1.9 | -15.1 | -4.8
O=C(O)c1ccc(N=Nc2c(O)[nH]c3cc(Cl)ccc23)cc1 | 2.4 | 52.9* | 1.9 | -2.1 | 5.7 | -1.1
Cc1cc2ccccn2c1C(=O)c1cc([N+](=O)[O-])cc([N+](=O)[O-])c1 | 1.0 | 7.0 | 2.1 | 1.6 | -1.4 | 1.2
O=c1[nH]c(NNC(=S)NCc2ccccc2)nc2c1C1(CCCCC1)Cc1ccccc1-2 | -38.7 | -29.3 | -32.9 | 4.0 | -27.0 | 11.5
COc1ccc(NS(=O)(=O)c2cccc(C(=O)N/N=C/c3ccc4c(c3)OCCO4)c2)cc1 | -74.5 | -78.9 | -54.8 | 1.0 | -39.1 | 16.9*
CCOC(=O)C1Nc2ccc(C(=O)O)cc2C2C=CCC12 (stereo unspecified) | -7.1 | -38.9 | 17.6 | -1.1 | -14.1 | 33.9*
Cc1ccc(C)c(OCCC(=O)N2CCN(S(=O)(=O)c3cc(C)ccc3C)CC2)c1 | 8.8 | 8.0 | 1.2 | 2.0 | 0.6 | -0.2
Cc1nn(Cc2ccccc2)c(C)c1NC(=O)c1cc(-c2ccco2)on1 | 6.8 | -2.5 | 1.7 | 1.6 | 0.3 | -4.2
N#C/C(=C(O)\C=C\c1ccccc1)c1nc2ccccc2[nH]1 | 0.9 | 1.5 | -0.6 | 3.3 | 0.8 | 15.9*

Compound activity: PubChem, The Scripps Research Institute Molecular Screening Center
